{"source": "PubChem BioAssay AID1458", "about": "(National Center for Advancing Translational Sciences (NCATS), 2008)", "note": "Screen size: about 210,000 compounds; about 5,900 (2.8%) were called active. A call without a number means that no potency is given here. Not shown: some 5% with an inconclusive outcome. The call rests on the fitted dose curve; in most records, active means well fitted activation curve with a large enough effect; inconclusive means small, poorly fitted or top-dose-only effect; inactive means no such curve, though single readings can be large or run the other way. This excerpt belongs to a sample that is enriched for actives. Potency means the concentration at half of the fitted maximal effect.", "data": [{"experiment": "qHTS Assay for Enhancers of SMN2 Splice Variant Expression; further: nearly all actives have a fitted effect of over 55% in size", "settings": "HEK293 SMN2-luciferase splicing reporter, luminescence, 30-36 h; series mostly up to 46.1 µM", "outline": "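qHTS luciferase splicing reporter: luminescence rises when SMN2 exon 7 is included in transfected HEK293 cells. Compound exposure lasted 30-36 h at 37C, with 4.5 mM final sodium butyrate as control, followed by a ONE-Glo read.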", "values": [{"smiles": "O=C(Nc1nnc(Cc2ccccc2)s1)c1cnccn1", "Potency": "inactive"}, {"smiles": "COc1ccc(CCNC(=O)c2cc(-c3ccc4c(c3)OCO4)on2)cc1OC", "Potency": "inactive"}, {"smiles": "O=C1C(C=NCC2CCCO2)=C(O)c2ccccc21", "note": "(stereo not given)", "Potency": "11.2 µM (active)"}, {"smiles": "CC(C)c1ccc(Cn2c(COc3ccccc3)nc3ccccc32)cc1", "Potency": "inactive"}, {"smiles": "Cc1nn(C(=O)c2ccoc2C)c(N)c1-c1ccccc1", "Potency": "12.6 µM (active)"}, {"smiles": "Cc1ccc(S(=O)(=O)N(C)CC(=O)NC2CCCC2)cc1", "Potency": "inactive"}, {"smiles": "COc1ccc(/C=N/Nc2nc3ccccc3c(=O)[nH]2)cc1", "Potency": "12.6 µM (active)"}, {"smiles": "S=C(Nc1cccc(Cl)c1)Nc1ccc2cn[nH]c2c1", "Potency": "inactive"}, {"smiles": "Cc1nc2ccc(NC(=O)C(F)(F)F)cc2o1", "Potency": "inactive"}, {"smiles": "CCOC(=O)c1ccc(NC(=O)CC2C(=O)N(c3ccccc3)C(=O)N2Cc2cccs2)cc1", "note": "(stereo not given)", "Potency": "inactive"}, {"smiles": "COc1ccc(-n2c(C)cc(C(=O)CSc3nnc(-c4cccs4)o3)c2C)cc1", "Potency": "inactive"}, {"smiles": "Cc1ccc(F)cc1NC(=O)c1ccc2c(c1)OCO2", "Potency": "inactive"}, {"smiles": "O=C(COc1ccc2oc3c(c2c1)CCCC3)Nc1ccccn1", "Potency": "20 µM (active)"}, {"smiles": "Nc1ccccc1N", "Potency": "11.2 µM (active)"}, {"smiles": "CCOC(=O)c1c(NC(=O)CCl)sc(C(=O)N(CC)CC)c1C", "Potency": "inactive"}, {"smiles": "COc1ccc(-c2noc(-c3cccc(OC)c3OC)n2)cc1OC", "Potency": "12.6 µM (active)"}, {"smiles": "Cn1c(=O)c2c(-c3ccccc3Br)n(Cc3ccccc3)cc2n(C)c1=O", "Potency": "inactive"}, {"smiles": "CCCCOc1ccc(-c2nnc(-c3ccco3)o2)cc1", "Potency": "14.1 µM (active)"}, {"smiles": "COc1ccc(-n2ncc3c(N4CCCc5ccccc54)ncnc32)cc1", "Potency": "inactive"}, {"smiles": "CCCCNC(=O)c1cc(-c2ccc(Cl)c(Cl)c2)on1", "Potency": "inactive"}, {"smiles": "COc1ccccc1-c1nnc(C2CCN(C(=O)c3ccc(Cl)cc3)CC2)o1", "Potency": "inactive"}, {"smiles": "O=C(CS(=O)(=O)Cc1ccccc1)NCC1CCCO1", "note": "(stereo not given)", "Potency": "inactive"}, {"smiles": "Cc1ccn(-c2cccc(-n3ccc(C)n3)n2)n1", "Potency": "7.94 µM (active)"}, {"smiles": "O=C(CCN1C(=O)c2ccncc2C1=O)Nc1ccc2c(c1)OCCO2", "Potency": "inactive"}, {"smiles": "Cc1sc2ncn(CC(=O)N3CCN(c4ccc(F)cc4)CC3)c(=O)c2c1S(=O)(=O)N1CCN(c2ncccn2)CC1", "Potency": "inactive"}, {"smiles": "COc1ccc(C)cc1N(CC(=O)N1CCC(C)CC1)S(=O)(=O)c1ccc(C)cc1", "Potency": "inactive"}, {"smiles": "COc1ccc(NC(=O)CC2COc3ccccc3O2)c(OC)c1", "note": "(stereo not given)", "Potency": "inactive"}, {"smiles": "Cc1cccc(NC(=O)CSc2nnc(-c3ccco3)o2)c1", "Potency": "inactive"}, {"smiles": "COc1ccccc1NC(=O)/C=C/C(N)=O", "Potency": "inactive"}, {"smiles": "Cc1ccc(NC(=O)CNCc2ccccn2)cc1S(=O)(=O)N(C)C", "Potency": "inactive"}, {"smiles": "CCc1nc2nc(C)cc(Nc3ccc(F)c(Cl)c3)n2n1", "Potency": "inactive"}, {"smiles": "CC(C)C(=O)Nc1ccc(C(=O)NNC(=O)c2cccs2)cc1", "Potency": "inactive"}, {"smiles": "COc1ccc(NC(=O)c2c(C)oc3c2CCCC3)cc1", "Potency": "inactive"}, {"smiles": "Cc1ccc(Cl)cc1N(C)C(=O)Cn1nc(Cc2cccnc2)c2ccccc2c1=O", "Potency": "inactive"}, {"smiles": "CCCn1c(NCc2ccc(N(CC)CC)cc2)nc2ccccc21", "Potency": "inactive"}, {"smiles": "CCn1c(=O)cc(OCC(=O)Nc2cc(Cl)c(OC)cc2OC)c2ccccc21", "Potency": "inactive"}, {"smiles": "CCCCN(CC)C(=O)c1c[nH]c2ccc(S(=O)(=O)Nc3cccc(OC)c3)cc2c1=O", "Potency": "inactive"}, {"smiles": "Cc1cccc(C(C)C)c1NC(=O)C(NS(=O)(=O)c1cccc2nsnc12)c1ccccc1", "note": "(stereo not given)", "Potency": "inactive"}, {"smiles": "CCOc1ccc(-c2cc3nc(C4CCN(C(=O)OC(C)(C)C)CC4)c(C(=O)Nc4ccc(C(=O)OC)cc4)cn3n2)cc1", "Potency": "inactive"}, {"smiles": "COc1ccc(Cl)cc1NC(=O)CSc1nc(-c2cccs2)cc(C(F)(F)F)n1", "Potency": "inactive"}, {"smiles": "Cc1ccc(-c2nnc(SC(C)C#N)n2N)cc1", "note": "(stereo not given)", "Potency": "inactive"}, {"smiles": "O=C1CC(c2ccc(F)cc2F)c2cc3c(cc2N1)OCO3", "note": "(stereo not given)", "Potency": "inactive"}, {"smiles": "Cc1ccc(NC(=O)c2cccs2)cc1S(=O)(=O)N(C)C", "Potency": "inactive"}, {"smiles": "CCCC(=O)Nc1cccc(-c2cn3ccsc3n2)c1", "Potency": "inactive"}, {"smiles": "CC1=C(C(=O)Nc2ccccc2)C(c2ccc(C)cc2)n2nc(SCc3ccccc3C)nc2N1", "note": "(stereo not given)", "Potency": "inactive"}, {"smiles": "CCC(C)(C)NC(=O)C(c1cccn1C)N(Cc1ccc(C)cc1)C(=O)Cn1nnc2ccccc21", "note": "(stereo not given)", "Potency": "15.8 µM (active)"}, {"smiles": "O=C(Cn1nc(C(F)(F)F)c2c1CCC2)NCc1ccc(F)cc1", "Potency": "inactive"}, {"smiles": "Cn1c(-c2ccco2)nc2cc3ccccc3cc21", "Potency": "2.51 µM (active)"}, {"smiles": "O=C(Nc1ccc2c(c1)CCC2)c1ccc(Br)s1", "Potency": "5.62 µM (active)"}, {"smiles": "CSc1ncccc1C(=O)Nc1nc2ccc(F)cc2s1", "Potency": "inactive"}, {"smiles": "CC(=O)Nc1ccn(Cc2c(F)cccc2Cl)n1", "Potency": "inactive"}, {"smiles": "COC(=O)CC1Oc2ccccc2-n2cc(-c3ccccc3)nc21", "note": "(stereo not given)", "Potency": "inactive"}, {"smiles": "O=C(OCc1ccc([N+](=O)[O-])cc1)c1ccccn1", "Potency": "inactive"}, {"smiles": "Cc1c(Cl)cnc(NC(=O)COC(=O)c2ccc(S(=O)(=O)NCc3ccco3)cc2)c1Cl", "Potency": "inactive"}, {"smiles": "CC(C)CNC(=S)Nc1ccc(F)cc1", "Potency": "inactive"}, {"smiles": "COc1cccc(C(=O)Nc2nc3ccc(S(C)(=O)=O)cc3s2)c1", "Potency": "inactive"}, {"smiles": "Cc1ccc(-n2c(SCC(=O)Nc3cccc(F)c3)nc3c(oc4ccccc43)c2=O)cc1C", "Potency": "inactive"}, {"smiles": "O=C(Nc1cccc(-c2nc3ncccc3o2)c1)c1ccco1", "Potency": "inactive"}, {"smiles": "CCOc1ccc(C(=O)c2cn(Cc3ccccc3OC)c3ccc(F)cc3c2=O)cc1", "Potency": "inactive"}, {"smiles": "Cc1cccn2c(=O)c3cc(C(=O)NC(C)c4ccccc4)c(=N)n(CCCO)c3nc12", "note": "(stereo not given)", "Potency": "inactive"}, {"smiles": "COc1ccc(C2=CC(c3ccccc3Cl)n3nc(-c4ccc(Cl)cc4)nc3N2)cc1", "note": "(stereo not given)", "Potency": "inactive"}, {"smiles": "FC(F)Oc1ccc(NC(=S)NCc2ccco2)cc1Cl", "Potency": "inactive"}, {"smiles": "CC(C)C(=O)Nc1cccc(NC(=O)c2ccc([N+](=O)[O-])cc2Cl)c1", "Potency": "inactive"}, {"smiles": "Cc1ccc(-c2csc(NC(=O)c3cccs3)n2)cc1", "Potency": "11.2 µM (active)"}, {"smiles": "Cc1cccc(/C(N)=N/OC(=O)c2ccccc2Cl)c1", "Potency": "11.2 µM (active)"}, {"smiles": "CCC1=Nc2cc(C(=O)NCC(C)c3ccccc3)ccc2Sc2ccc(C)cc21", "note": "(stereo not given)", "Potency": "inactive"}, {"smiles": "Cc1csc(NC(=S)Nc2cccc(Cl)c2)n1", "Potency": "14.1 µM (active)"}, {"smiles": "Cc1c(NC(=O)c2cc(-c3ccc(Br)cc3)on2)c(=O)n(-c2ccccc2)n1C", "Potency": "inactive"}, {"smiles": "COc1ccc2nc(SCc3ccccc3)nc(C)c2c1", "Potency": "11.2 µM (active)"}, {"smiles": "CC(C)=CCN1CCC2(CCc3ccccc32)CC1", "Potency": "inactive"}, {"smiles": "CC1CCN(S(=O)(=O)c2ccc3c(c2)N(CC(=O)NCc2ccccc2Cl)C(=O)CO3)CC1", "Potency": "inactive"}, {"smiles": "Cc1cccc(N(CC(=O)N=Nc2c(O)[nH]c3ccccc23)S(C)(=O)=O)c1C", "Potency": "inactive"}, {"smiles": "COc1ccc(/C=N/S(=O)(=O)c2ccccc2)cc1OC", "Potency": "inactive"}, {"smiles": "CC(C)CC(NS(=O)(=O)c1ccc2c(c1)oc(=O)n2C)C(=O)NCc1ccccc1Cl", "note": "(stereo not given)", "Potency": "inactive"}, {"smiles": "O=C(CSC(=S)N1CCOCC1)c1ccccc1", "Potency": "0.794 µM (active)"}, {"smiles": "Cc1cc(Cl)ccc1OCc1nc(-c2ccncc2)no1", "Potency": "12.6 µM (active)"}, {"smiles": "Cc1cc([N+](=O)[O-])ccc1NC(=O)C1CCCO1", "note": "(stereo not given)", "Potency": "inactive"}, {"smiles": "O=C(Cn1nc(C(F)(F)F)c2c1CCCC2)Nc1ccc(Cl)cc1", "Potency": "inactive"}, {"smiles": "CCc1ccccc1NC(=O)N1CCC2(CC1)Oc1ccccc1C(=O)N2Cc1ccccc1F", "Potency": "inactive"}, {"smiles": "Cc1nnc(SCC(=O)N2CCc3ccccc32)n1-c1ccccc1", "Potency": "inactive"}, {"smiles": "CC(=O)Nc1ccccc1NC(=O)c1cc(C)cc(C)c1", "Potency": "inactive"}, {"smiles": "Cc1nc2ccccc2cc1C(=O)N/N=C/c1ccc([N+](=O)[O-])cc1", "Potency": "inactive"}, {"smiles": "COc1ccc(C(=O)Cc2cnn(-c3ccccc3)c2)c(O)c1", "Potency": "17.8 µM (active)"}, {"smiles": "Cc1cc(C)cc(OCC(=O)Nc2nc(-c3ccc(F)cc3)ns2)c1", "Potency": "inactive"}, {"smiles": "Cc1ccc(C(=O)Nc2ccc(OCc3cc(=O)n4c5c(sc4n3)CCCC5)cc2)cc1", "Potency": "inactive"}, {"smiles": "CCCC12CN3CC(CCC)(CN(C1)C3c1c[nH]c3ccc(OC)cc13)C2=O", "note": "(stereo not given)", "Potency": "inactive"}, {"smiles": "CCOc1ccccc1CNCc1c(C(=O)O)c(C)n(Cc2ccc(C)cc2)c1C", "Potency": "inactive"}, {"smiles": "COc1ccc(CCNC(=O)c2cc(=O)c3c(C)cc(C)cc3o2)cc1OC", "Potency": "inactive"}, {"smiles": "CS(=O)(=O)n1nc(-c2ccccc2)nc1NCc1ccco1", "Potency": "inactive"}, {"smiles": "O=C(NC(=O)N1CCOCC1)c1ccccc1", "Potency": "inactive"}, {"smiles": "Cc1ccc(-c2noc(CSc3nnc(-c4ccc(Cl)cc4)n3C)n2)cc1", "Potency": "inactive"}, {"smiles": "CCN(CC)S(=O)(=O)c1cccc(C(=O)Nc2ccccc2)c1", "Potency": "inactive"}, {"smiles": "CCc1cc2c(cc3c(=O)n(CC(=O)NCCc4ccc(OC)c(OC)c4)ncn32)s1", "Potency": "inactive"}, {"smiles": "Cc1ccc(NC(=O)c2sccc2C)cc1[N+](=O)[O-]", "Potency": "14.1 µM (active)"}, {"smiles": "COc1ccc(/C=C(\\C#N)C(=O)ONC2=NCCCCC2)cc1", "Potency": "inactive"}, {"smiles": "Fc1cc(F)c2nc(Nc3nc4c(F)cccc4s3)sc2c1", "Potency": "inactive"}, {"smiles": "Cc1ccc(SCC(=O)Nc2ncc(C)s2)cc1", "Potency": "inactive"}, {"smiles": "Cc1ccc(C)c(N2CCN(Cc3nnc(-c4ccccc4)o3)CC2)c1", "Potency": "inactive"}, {"smiles": "Cc1cc(C)nc(N2CCC(C(=O)Nc3ccc4c(c3)OCCO4)CC2)n1", "Potency": "inactive"}, {"smiles": "COc1ccc(CCNc2nc3c(-c4cccc(F)c4)nnn3c3ccccc23)cc1OC", "Potency": "inactive"}]}]}
